In the supplement of paper PMC4466140:

biological target: AgAbp1; assay: SPOT peptide array binding signal intensity (averaged, normalized) (arbitrary units (background-subtracted, floor 0; scale differs between SH3 domains)); higher = stronger binding of the SH3 domain to the peptide
Summary of the method: (§1)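 SH3 domains from four yeast species were expressed as GST fusions in E. coli BL21(DE3) and purified on glutathione Sepharose. Each was incubated at 10 μg/ml overnight at 4°C in TBS-based blocking buffer on cellulose membranes bearing synthetic 15-mer peptides, in which serines replaced cysteines. Bound protein was detected with anti-GST antibody, an HRP anti-mouse secondary and luminol, then imaged and quantified with Genespotter. The binding signal is the normalized, background-subtracted spot intensity averaged over replicates, in arbitrary units that are not the same from one domain to another.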

Binder	SPOT peptide array binding signal intensity
PAPPPPPRASRPTPN	7.5

biological target: AgBbc1; assay: as above
Summary of the method: as §1

Binder	SPOT peptide array binding signal intensity
PAPPPPPRASRPTPN	438

biological target: AgBem1-D1; assay: as above
Summary of the method: as §1

Binder	SPOT peptide array binding signal intensity
PAPPPPPRASRPTPN	19.5

biological target: AgBzz1-D1; assay: as above
Summary of the method: as §1

Binder	SPOT peptide array binding signal intensity
PAPPPPPRASRPTPN	57

biological target: AgBzz1-D2; assay: as above
Summary of the method: as §1

Binder	SPOT peptide array binding signal intensity
PAPPPPPRASRPTPN	8

biological target: AgCyk3; assay: as above
Summary of the method: as §1

Binder	SPOT peptide array binding signal intensity
PAPPPPPRASRPTPN	1

biological target: AgFus1; assay: as above
Summary of the method: as §1

Binder	SPOT peptide array binding signal intensity
PAPPPPPRASRPTPN	≤ 0

biological target: AgHof1; assay: as above
Summary of the method: as §1

Binder	SPOT peptide array binding signal intensity
PAPPPPPRASRPTPN	0.5

biological target: AgHse1; assay: as above
Summary of the method: as §1

Binder	SPOT peptide array binding signal intensity
PAPPPPPRASRPTPN	1.5

biological target: AgLsb1; assay: as above
Summary of the method: as §1

Binder	SPOT peptide array binding signal intensity
PAPPPPPRASRPTPN	6.5

biological target: AgLsb4; assay: as above
Summary of the method: as §1

Binder	SPOT peptide array binding signal intensity
PAPPPPPRASRPTPN	185

biological target: AgMyo5; assay: as above
Summary of the method: as §1

Binder	SPOT peptide array binding signal intensity
PAPPPPPRASRPTPN	≤ 0

biological target: AgNbp2; assay: as above
Summary of the method: as §1

Binder	SPOT peptide array binding signal intensity
PAPPPPPRASRPTPN	111

biological target: AgRvs167; assay: as above
Summary of the method: as §1

Binder	SPOT peptide array binding signal intensity
PAPPPPPRASRPTPN	34.2

biological target: AgSho1; assay: as above
Summary of the method: as §1

Binder	SPOT peptide array binding signal intensity
PAPPPPPRASRPTPN	≤ 0

biological target: AgSla1-D1-D2; assay: as above
Summary of the method: as §1

Binder	SPOT peptide array binding signal intensity
PAPPPPPRASRPTPN	3.5

biological target: AgSla1-D3; assay: as above
Summary of the method: as §1

Binder	SPOT peptide array binding signal intensity
PAPPPPPRASRPTPN	2

biological target: CaAbp1-D1; assay: as above
Summary of the method: as §1

Binder	SPOT peptide array binding signal intensity
PAPPPPPRASRPTPN	24.5

biological target: CaAbp1-D2; assay: as above
Summary of the method: as §1

Binder	SPOT peptide array binding signal intensity
PAPPPPPRASRPTPN	3

biological target: CaBbc1; assay: as above
Summary of the method: as §1

Binder	SPOT peptide array binding signal intensity
PAPPPPPRASRPTPN	657

biological target: CaBem1-D1; assay: as above
Summary of the method: as §1

Binder	SPOT peptide array binding signal intensity
PAPPPPPRASRPTPN	21

biological target: CaBzz1-D1; assay: as above
Summary of the method: as §1

Binder	SPOT peptide array binding signal intensity
PAPPPPPRASRPTPN	934

biological target: CaBzz1-D2; assay: as above
Summary of the method: as §1

Binder	SPOT peptide array binding signal intensity
PAPPPPPRASRPTPN	162

biological target: CaCyk3; assay: as above
Summary of the method: as §1

Binder	SPOT peptide array binding signal intensity
PAPPPPPRASRPTPN	21

biological target: CaFus1; assay: as above
Summary of the method: as §1

Binder	SPOT peptide array binding signal intensity
PAPPPPPRASRPTPN	45.5

biological target: CaHof1; assay: as above
Summary of the method: as §1

Binder	SPOT peptide array binding signal intensity
PAPPPPPRASRPTPN	17.5

biological target: CaHse1; assay: as above
Summary of the method: as §1

Binder	SPOT peptide array binding signal intensity
PAPPPPPRASRPTPN	3.5

biological target: CaLsb1; assay: as above
Summary of the method: as §1

Binder	SPOT peptide array binding signal intensity
PAPPPPPRASRPTPN	0.5

biological target: CaLsb4; assay: as above
Summary of the method: as §1

Binder	SPOT peptide array binding signal intensity
PAPPPPPRASRPTPN	939

biological target: CaMyo5; assay: as above
Summary of the method: as §1

Binder	SPOT peptide array binding signal intensity
PAPPPPPRASRPTPN	1.5

biological target: CaNbp2; assay: as above
Summary of the method: as §1

Binder	SPOT peptide array binding signal intensity
PAPPPPPRASRPTPN	39.5

biological target: CaRvs167; assay: as above
Summary of the method: as §1

Binder	SPOT peptide array binding signal intensity
PAPPPPPRASRPTPN	223

biological target: CaRvs167-3; assay: as above
Summary of the method: as §1

Binder	SPOT peptide array binding signal intensity
PAPPPPPRASRPTPN	6.25

biological target: CaSho1; assay: as above
Summary of the method: as §1

Binder	SPOT peptide array binding signal intensity
PAPPPPPRASRPTPN	3.5

biological target: CaSla1-D1-D2; assay: as above
Summary of the method: as §1

Binder	SPOT peptide array binding signal intensity
PAPPPPPRASRPTPN	242

biological target: CaSla1-D3; assay: as above
Summary of the method: as §1

Binder	SPOT peptide array binding signal intensity
PAPPPPPRASRPTPN	3.75

biological target: ScAbp1; assay: as above
Summary of the method: as §1

Binder	SPOT peptide array binding signal intensity
PAPPPPPRASRPTPN	3

biological target: ScBbc1; assay: as above
Summary of the method: as §1

Binder	SPOT peptide array binding signal intensity
PAPPPPPRASRPTPN	72.5

biological target: ScBem1-D1; assay: as above
Summary of the method: as §1

Binder	SPOT peptide array binding signal intensity
PAPPPPPRASRPTPN	2

biological target: ScBzz1-D1; assay: as above
Summary of the method: as §1

Binder	SPOT peptide array binding signal intensity
PAPPPPPRASRPTPN	36

biological target: ScBzz1-D2; assay: as above
Summary of the method: as §1

Binder	SPOT peptide array binding signal intensity
PAPPPPPRASRPTPN	24

biological target: ScCyk3; assay: as above
Summary of the method: as §1

Binder	SPOT peptide array binding signal intensity
PAPPPPPRASRPTPN	2

biological target: ScFus1; assay: as above
Summary of the method: as §1

Binder	SPOT peptide array binding signal intensity
PAPPPPPRASRPTPN	10

biological target: ScHof1; assay: as above
Summary of the method: as §1

Binder	SPOT peptide array binding signal intensity
PAPPPPPRASRPTPN	56.2

biological target: ScHse1; assay: as above
Summary of the method: as §1

Binder	SPOT peptide array binding signal intensity
PAPPPPPRASRPTPN	6

biological target: ScLsb1; assay: as above
Summary of the method: as §1

Binder	SPOT peptide array binding signal intensity
PAPPPPPRASRPTPN	49.2

biological target: ScLsb2; assay: as above
Summary of the method: as §1

Binder	SPOT peptide array binding signal intensity
PAPPPPPRASRPTPN	3.5

biological target: ScLsb3; assay: as above
Summary of the method: as §1

Binder	SPOT peptide array binding signal intensity
PAPPPPPRASRPTPN	1110

biological target: ScLsb4; assay: as above
Summary of the method: as §1

Binder	SPOT peptide array binding signal intensity
PAPPPPPRASRPTPN	394

biological target: ScMyo3; assay: as above
Summary of the method: as §1

Binder	SPOT peptide array binding signal intensity
PAPPPPPRASRPTPN	40.5

biological target: ScMyo5; assay: as above
Summary of the method: as §1

Binder	SPOT peptide array binding signal intensity
PAPPPPPRASRPTPN	22

biological target: ScNbp2; assay: as above
Summary of the method: as §1

Binder	SPOT peptide array binding signal intensity
PAPPPPPRASRPTPN	10.5

biological target: ScPex13; assay: as above
Summary of the method: as §1

Binder	SPOT peptide array binding signal intensity
PAPPPPPRASRPTPN	304

biological target: ScRvs167; assay: as above
Summary of the method: as §1

Binder	SPOT peptide array binding signal intensity
PAPPPPPRASRPTPN	966

biological target: ScSho1; assay: as above
Summary of the method: as §1

Binder	SPOT peptide array binding signal intensity
PAPPPPPRASRPTPN	45

biological target: ScSla1-D1-D2; assay: as above
Summary of the method: as §1

Binder	SPOT peptide array binding signal intensity
PAPPPPPRASRPTPN	565

biological target: ScSla1-D3; assay: as above
Summary of the method: as §1

Binder	SPOT peptide array binding signal intensity
PAPPPPPRASRPTPN	1.5

biological target: SpAbp1-D1; assay: as above
Summary of the method: as §1

Binder	SPOT peptide array binding signal intensity
PAPPPPPRASRPTPN	14.5

biological target: SpBbc1; assay: as above
Summary of the method: as §1

Binder	SPOT peptide array binding signal intensity
PAPPPPPRASRPTPN	1

biological target: SpBzz1-D1; assay: as above
Summary of the method: as §1

Binder	SPOT peptide array binding signal intensity
PAPPPPPRASRPTPN	208

biological target: SpBzz1-D2; assay: as above
Summary of the method: as §1

Binder	SPOT peptide array binding signal intensity
PAPPPPPRASRPTPN	6.5

biological target: SpCyk3; assay: as above
Summary of the method: as §1

Binder	SPOT peptide array binding signal intensity
PAPPPPPRASRPTPN	3

biological target: SpHof1; assay: as above
Summary of the method: as §1

Binder	SPOT peptide array binding signal intensity
PAPPPPPRASRPTPN	5.5

biological target: SpHof1-2; assay: as above
Summary of the method: as §1

Binder	SPOT peptide array binding signal intensity
PAPPPPPRASRPTPN	5.5

biological target: SpHof1-3; assay: as above
Summary of the method: as §1

Binder	SPOT peptide array binding signal intensity
PAPPPPPRASRPTPN	57.5

biological target: SpHse1; assay: as above
Summary of the method: as §1

Binder	SPOT peptide array binding signal intensity
PAPPPPPRASRPTPN	7.5

biological target: SpLsb1; assay: as above
Summary of the method: as §1

Binder	SPOT peptide array binding signal intensity
PAPPPPPRASRPTPN	69.5

biological target: SpLsb4; assay: as above
Summary of the method: as §1

Binder	SPOT peptide array binding signal intensity
PAPPPPPRASRPTPN	1170

biological target: SpMyo1; assay: as above
Summary of the method: as §1

Binder	SPOT peptide array binding signal intensity
PAPPPPPRASRPTPN	99.5

biological target: SpNbp2; assay: as above
Summary of the method: as §1

Binder	SPOT peptide array binding signal intensity
PAPPPPPRASRPTPN	29.5

biological target: SpPex13; assay: as above
Summary of the method: as §1

Binder	SPOT peptide array binding signal intensity
PAPPPPPRASRPTPN	2.5

biological target: SpRvs167; assay: as above
Summary of the method: as §1

Binder	SPOT peptide array binding signal intensity
PAPPPPPRASRPTPN	915

biological target: SpSla1-D1-D2; assay: as above
Summary of the method: as §1

Binder	SPOT peptide array binding signal intensity
PAPPPPPRASRPTPN	13

biological target: SpSla1-D3; assay: as above
Summary of the method: as §1

Binder	SPOT peptide array binding signal intensity
PAPPPPPRASRPTPN	≤ 0
